Experimental findings from PubChem BioAssay (NCI) are described below.

Compounds without any hit were thinned out: in the full panel of roughly 83,000, 20% have a hit.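 Method: cells in 96-well plates; compound added at one concentration; 48 h incubation; percent growth measured; values under 10 scored active.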 Unmarked numbers belong to inactive results. Activity calls are given as the source filed them.

Among the test systems are DU-145 prostate; K-562 leukemia; MALME-3M melanoma; MDA-MB-231 breast; RXF 393 renal; SF-268 CNS; SF-295 CNS; SF-539 CNS; UACC-257 melanoma; M14 melanoma; HCT-15 colon; HT29 colon; SNB-75 CNS; SNB-19 CNS; U251 CNS; PC-3 prostate; SK-MEL-5 melanoma; UACC-62 melanoma; LOX IMVI melanoma; SK-MEL-28 melanoma.
Common to all, as to assay: NCI-60 one-dose screen, 48 h (100 = growth as untreated, 0 = no growth, -100 = all killed)
Holding throughout (conditions): 10 µM unless noted

In the case of `CCCCCCCCCCCC(c1ccccc1)[N+](C)(C)C` (stereo not given), the growth in the assay on DU-145 prostate is 39.8%; in the assay on K-562 leukemia, 19%; in the assay on MALME-3M melanoma it was 5.27% (active); in the assay on MDA-MB-231 breast it was 21.1%; in the assay with RXF 393 renal, -61% (active); in the assay with SF-268 CNS, 13.2%. For the same compound, the growth was 55.1% in the assay on SF-295 CNS; 15.8% in the assay with SF-539 CNS; 20% in the assay on UACC-257 melanoma; 11.2% with M14 melanoma; 93.4% in the assay on HCT-15 colon; 3.96% (active) in the assay with HT29 colon. The growth with SNB-75 CNS is -15.3% (active); with SNB-19 CNS it was 25.2%; in the assay with U251 CNS it was 18.3%; in the assay with PC-3 prostate it was -18.8% (active); in the assay on SK-MEL-5 melanoma it was -80.1% (active); in the assay with UACC-62 melanoma, 6.22% (active). Also, the growth was -36.8% (active) with LOX IMVI melanoma and 31.6% in the assay with SK-MEL-28 melanoma.

On to `O=C1/C(=C2/C=Nc3ccccc32)N(O)c2ccccc21`, for which the growth in the assay on DU-145 prostate is 73.7%; with K-562 leukemia it was 19.6%; in the assay with MALME-3M melanoma, 56.3%; in the assay on MDA-MB-231 breast it was 64.9%; in the assay with RXF 393 renal, 92.2%; with SF-268 CNS it was 76%. For the same compound, the growth with SF-295 CNS is 71%; in the assay on SF-539 CNS, 104%; in the assay with UACC-257 melanoma, 45%; in the assay on M14 melanoma it was 87.4%; with HCT-15 colon, 49.5%; in the assay on HT29 colon, 100%. Also, the growth was 102% in the assay with SNB-75 CNS; 93% in the assay on SNB-19 CNS; 84.9% in the assay with U251 CNS; 51% with PC-3 prostate; 68% with SK-MEL-5 melanoma; 33.6% in the assay with UACC-62 melanoma. The growth with LOX IMVI melanoma is 33.5%; in the assay on SK-MEL-28 melanoma it was 92.8%.

In the case of `N#CC1=C(NC=O)Oc2c(ccc3ccccc23)C1c1ccccc1` (stereo not given), the growth in the assay on DU-145 prostate is 41.3%; in the assay with K-562 leukemia it was 15.1%; in the assay with MALME-3M melanoma, 66.8%; in the assay with MDA-MB-231 breast, 31.9%; in the assay with RXF 393 renal, 25.5%; with SF-268 CNS it was 41.3%. Moreover, the growth in the assay on SF-295 CNS was 29.3%; in the assay on SF-539 CNS, 8.89% (active); in the assay on UACC-257 melanoma it was 41.5%; in the assay on M14 melanoma it was 10.2%; in the assay on HCT-15 colon it was 30.3%; with HT29 colon it was 94%. Besides, the growth was 2.51% (active) with SNB-75 CNS; 30.8% in the assay on SNB-19 CNS; 21.6% in the assay on U251 CNS; 18.3% with PC-3 prostate; -33.1% (active) in the assay on SK-MEL-5 melanoma; 30.9% with UACC-62 melanoma. Further, the growth is 34.1% in the assay on LOX IMVI melanoma and 60.2% with SK-MEL-28 melanoma.

In the case of `CN(C)CCCn1c(=O)c2ccccc2c2ccccc21`, the growth is 44.1% in the assay on DU-145 prostate; 88.1% in the assay with K-562 leukemia; 100% in the assay on MALME-3M melanoma; 67% with MDA-MB-231 breast; 74.7% in the assay with RXF 393 renal; 68.2% with SF-268 CNS. The growth in the assay with SF-295 CNS is 83.3%; in the assay with SF-539 CNS it was 85.6%; with UACC-257 melanoma it was 93.8%; in the assay on M14 melanoma, 87.8%; in the assay on HCT-15 colon, 64.7%; in the assay with HT29 colon, 50%. In addition, the growth with SNB-75 CNS was 85.9%; in the assay on SNB-19 CNS, 73.4%; with U251 CNS it was 87.9%; with PC-3 prostate, 70%; in the assay on SK-MEL-5 melanoma it was 79.7%; with UACC-62 melanoma, 82.2%. Moreover, the growth in the assay on LOX IMVI melanoma is 56.5%; in the assay on SK-MEL-28 melanoma, 103%.

Take `O=c1c2c3c(sc2n2c(-c4cn(-c5ccccc5)nc4-c4ccc(Cl)cc4)nnc2n1Cc1ccccc1)CCCC3`: the growth was 103% in the assay with DU-145 prostate; 89.7% in the assay on K-562 leukemia; 97.4% in the assay on MALME-3M melanoma; 80.3% in the assay on MDA-MB-231 breast; 94.5% with RXF 393 renal; 99.7% with SF-268 CNS. The growth in the assay with SF-295 CNS was 98.5%; in the assay on SF-539 CNS, 90.3%; with UACC-257 melanoma, 118%; in the assay with M14 melanoma, 60.3%; in the assay with HCT-15 colon, 104%; in the assay with HT29 colon, 113%. Besides, the growth in the assay on SNB-75 CNS was 66.8%; with SNB-19 CNS, 97.9%; with U251 CNS, 98.2%; with PC-3 prostate it was 95.3%; in the assay on SK-MEL-5 melanoma, 95.8%; with UACC-62 melanoma it was 90.6%. Further, the growth is 72.3% in the assay on LOX IMVI melanoma and 105% in the assay with SK-MEL-28 melanoma.

Take `Cc1ccc(-c2c(-c3ccccc3)c(=O)oc3ccc(C)cc23)cc1`: the growth is 116% in the assay on DU-145 prostate; 76% in the assay with K-562 leukemia; 92.9% with MALME-3M melanoma; 91% in the assay with MDA-MB-231 breast; 107% in the assay with RXF 393 renal; 91.8% with SF-268 CNS. Also, the growth is 104% in the assay on SF-295 CNS; 109% in the assay on SF-539 CNS; 86.8% in the assay with UACC-257 melanoma; 102% in the assay with M14 melanoma; 52.1% in the assay with HCT-15 colon; 101% with HT29 colon. In addition, the growth with SNB-75 CNS is 86.3%; with SNB-19 CNS, 94.8%; in the assay on U251 CNS it was 83.1%; with PC-3 prostate, 56.4%; in the assay on SK-MEL-5 melanoma, 90.9%; in the assay with UACC-62 melanoma it was 76.1%. Further, the growth in the assay on LOX IMVI melanoma is 96.2%; with SK-MEL-28 melanoma, 110%.

In the case of `CC(=O)C(C)Cc1cc2c(cc1C)C(C)(C)CCC2(C)C` (stereo not given), the growth is 107% in the assay with DU-145 prostate; 105% with K-562 leukemia; 99% in the assay on MALME-3M melanoma; 109% with MDA-MB-231 breast; 104% in the assay with RXF 393 renal; 100% with SF-268 CNS. For the same compound, the growth in the assay on SF-295 CNS was 102%; in the assay with SF-539 CNS, 102%; in the assay on UACC-257 melanoma it was 79.1%; with M14 melanoma it was 88.1%; with HCT-15 colon, 96.7%; in the assay with HT29 colon, 93.3%. Besides, the growth in the assay on SNB-75 CNS is 96.4%; with SNB-19 CNS it was 116%; in the assay on U251 CNS, 97.1%; with PC-3 prostate, 77.4%; in the assay with SK-MEL-5 melanoma, 103%; in the assay on UACC-62 melanoma, 99.4%. Further, the growth is 90.7% with LOX IMVI melanoma and 106% in the assay on SK-MEL-28 melanoma.

On to `O=C(NCCCNc1cc(-c2cn(-c3ccccc3)nc2-c2cccc(O)c2)ccn1)c1cccc(O)c1`, for which the growth is 78.3% in the assay with DU-145 prostate; 7.59% (active) with K-562 leukemia; 64.2% in the assay on MALME-3M melanoma; 43.5% in the assay on MDA-MB-231 breast; 77.3% in the assay with RXF 393 renal; 63.8% in the assay with SF-268 CNS. In addition, the growth is 83.3% in the assay with SF-295 CNS; 69.5% in the assay on SF-539 CNS; 58.4% in the assay on UACC-257 melanoma; 52.8% in the assay with M14 melanoma; 79.5% with HCT-15 colon; 87% in the assay with HT29 colon. For the same compound, the growth in the assay on SNB-75 CNS was 59.8%; with SNB-19 CNS, 79.7%; in the assay with U251 CNS it was 42.3%; in the assay on PC-3 prostate, 39.4%; in the assay on SK-MEL-5 melanoma, 43.7%; in the assay with UACC-62 melanoma, 42%. For the same compound, the growth was 54.1% in the assay on LOX IMVI melanoma and 77.6% in the assay with SK-MEL-28 melanoma.
